# Measured values as given in the supplement of paper PMC12282887.
# ± gives the standard deviation of the averaged measurements.
# What was measured:
# Test in all cases: promoter activity interaction Z-score (Lux/OD deviation from empty-vector control); higher = stronger promoter induction by the compound
# [1] = test system: E. coli BW25113 acrABp lux reporter
# Procedure, shortened: (§1)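 E. coli BW25113 (wild type or marA, soxS or rob deletion) carrying low-copy luxCDABE promoter reporters grew in 40 µl LB Lennox in 384-well plates at 37°C. Each compound was tested at four 1:2 dilutions in biological duplicates. OD600 and luminescence were read every 30 min for 12 h. Areas were taken over 0–8 h (wild type) or 1–9 h (mutants), and wells below 10% of median growth area were removed. The score is the Z-transformed residual of growth-normalised luminescence fitted against the empty-vector control.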
# [2] = test system: E. coli BW25113 marRABp lux reporter
# Procedure, shortened: as §1
# [3] = test system: E. coli BW25113 micFp lux reporter
# Procedure, shortened: as §1
# [4] = test system: E. coli BW25113 ompFp lux reporter
# Procedure, shortened: as §1
# [5] = test system: E. coli BW25113 robp lux reporter
# Procedure, shortened: as §1
# [6] = test system: E. coli BW25113 soxSp lux reporter
# Procedure, shortened: as §1
# [7] = test system: E. coli BW25113 tolCp lux reporter
# Procedure, shortened: as §1
# [8] = 1 µg/ml, genetic background: wild type
# [9] = 1 µg/ml, genetic background: ΔmarA
# [10] = 1 µg/ml, genetic background: Δrob
# [11] = 1 µg/ml, genetic background: ΔsoxS
# [12] = 2.1 µg/ml, genetic background: wild type
# [13] = 2.1 µg/ml, genetic background: ΔmarA
# [14] = 2.1 µg/ml, genetic background: Δrob
# [15] = 2.1 µg/ml, genetic background: ΔsoxS
# [16] = 4.1 µg/ml, genetic background: wild type
# [17] = 4.1 µg/ml, genetic background: ΔmarA
# [18] = 4.1 µg/ml, genetic background: Δrob
# [19] = 4.1 µg/ml, genetic background: ΔsoxS
# [20] = 8.2 µg/ml, genetic background: wild type
# [21] = 0.07 µg/ml, genetic background: wild type
# [22] = 0.07 µg/ml, genetic background: ΔmarA
# [23] = 0.07 µg/ml, genetic background: Δrob
# [24] = 0.07 µg/ml, genetic background: ΔsoxS
# [25] = 0.15 µg/ml, genetic background: wild type
# [26] = 0.15 µg/ml, genetic background: ΔmarA
# [27] = 0.15 µg/ml, genetic background: Δrob
# [28] = 0.15 µg/ml, genetic background: ΔsoxS
# [29] = 0.29 µg/ml, genetic background: wild type
# [30] = 0.29 µg/ml, genetic background: ΔmarA
# [31] = 0.29 µg/ml, genetic background: Δrob
# [32] = 0.29 µg/ml, genetic background: ΔsoxS
structure (smiles),measurement,setting,value
CO[C@H]1/C=C/O[C@@]2(C)Oc3c(C)c(O)c4c(O)c(c(/C=N/N5CCN(C)CC5)c(O)c4c3C2=O)NC(=O)/C(C)=C\C=C\[C@H](C)[C@H](O)[C@@H](C)[C@@H](O)[C@@H](C)[C@H](OC(C)=O)[C@@H]1C [Rifampicin],promoter activity interaction Z-score,[1]; [8],-0.791 ± 0.2
same,promoter activity interaction Z-score,[1]; [9],-0.655 ± 0.13
same,promoter activity interaction Z-score,[1]; [10],-0.627 ± 0.021
same,promoter activity interaction Z-score,[1]; [11],-0.932 ± 0.2
same,promoter activity interaction Z-score,[1]; [12],-0.695 ± 0.1
same,promoter activity interaction Z-score,[1]; [13],-0.516 ± 0.29
same,promoter activity interaction Z-score,[1]; [14],-0.838 ± 0.088
same,promoter activity interaction Z-score,[1]; [15],-0.731 ± 0.3
same,promoter activity interaction Z-score,[1]; [16],-0.811 ± 0.28
same,promoter activity interaction Z-score,[1]; [17],-0.168 ± 0.19
same,promoter activity interaction Z-score,[1]; [18],-1.06 ± 0.08
same,promoter activity interaction Z-score,[1]; [19],-1.31 ± 0.3
same,promoter activity interaction Z-score,[2]; [8],-0.547 ± 0.12
same,promoter activity interaction Z-score,[2]; [9],-0.978 ± 0.48
same,promoter activity interaction Z-score,[2]; [10],-0.432 ± 0.12
same,promoter activity interaction Z-score,[2]; [11],-0.415 ± 0.079
same,promoter activity interaction Z-score,[2]; [12],-0.461 ± 0.4
same,promoter activity interaction Z-score,[2]; [13],-1.18 ± 0.22
same,promoter activity interaction Z-score,[2]; [14],-0.469 ± 0.39
same,promoter activity interaction Z-score,[2]; [15],-0.423 ± 0.032
same,promoter activity interaction Z-score,[2]; [16],-1.1 ± 0.31
same,promoter activity interaction Z-score,[2]; [17],-1.23 ± 0.38
same,promoter activity interaction Z-score,[2]; [18],-0.719 ± 0.14
same,promoter activity interaction Z-score,[2]; [19],-0.7557 ± 0.006
same,promoter activity interaction Z-score,[3]; [8],-0.224 ± 0.14
same,promoter activity interaction Z-score,[3]; [9],-0.444 ± 0.16
same,promoter activity interaction Z-score,[3]; [10],-0.287 ± 0.055
same,promoter activity interaction Z-score,[3]; [11],-0.476 ± 0.024
same,promoter activity interaction Z-score,[3]; [12],-0.39 ± 0.23
same,promoter activity interaction Z-score,[3]; [13],-0.505 ± 0.12
same,promoter activity interaction Z-score,[3]; [14],-0.336 ± 0.076
same,promoter activity interaction Z-score,[3]; [15],-0.31 ± 0.041
same,promoter activity interaction Z-score,[3]; [16],-0.432 ± 0.21
same,promoter activity interaction Z-score,[3]; [17],-0.471 ± 0.047
same,promoter activity interaction Z-score,[3]; [18],-0.229 ± 0.029
same,promoter activity interaction Z-score,[3]; [19],-0.507 ± 0.018
same,promoter activity interaction Z-score,[3]; [20],-0.505 ± 0.31
same,promoter activity interaction Z-score,[4]; [8],-0.966 ± 0.35
same,promoter activity interaction Z-score,[4]; [9],-1.53 ± 0.33
same,promoter activity interaction Z-score,[4]; [10],-1.43 ± 0.2
same,promoter activity interaction Z-score,[4]; [11],-1.07 ± 0.04
same,promoter activity interaction Z-score,[4]; [12],-1.06 ± 0.5
same,promoter activity interaction Z-score,[4]; [13],-2.11 ± 0.12
same,promoter activity interaction Z-score,[4]; [14],-1.62 ± 0.39
same,promoter activity interaction Z-score,[4]; [15],-0.784 ± 0.23
same,promoter activity interaction Z-score,[4]; [16],-2.01 ± 0.86
same,promoter activity interaction Z-score,[4]; [17],-2.895 ± 0.0098
same,promoter activity interaction Z-score,[4]; [18],-2.58 ± 0.26
same,promoter activity interaction Z-score,[4]; [19],-1.59 ± 0.43
same,promoter activity interaction Z-score,[5]; [8],-0.184 ± 0.35
same,promoter activity interaction Z-score,[5]; [9],-0.802 ± 0.3
same,promoter activity interaction Z-score,[5]; [10],-0.501 ± 0.085
same,promoter activity interaction Z-score,[5]; [11],-0.537 ± 0.55
same,promoter activity interaction Z-score,[5]; [12],0.236 ± 0.31
same,promoter activity interaction Z-score,[5]; [13],-0.639 ± 0.41
same,promoter activity interaction Z-score,[5]; [14],-0.575 ± 0.22
same,promoter activity interaction Z-score,[5]; [15],-0.311 ± 0.2
same,promoter activity interaction Z-score,[5]; [16],-0.918 ± 0.011
same,promoter activity interaction Z-score,[5]; [17],-0.833 ± 0.44
same,promoter activity interaction Z-score,[5]; [18],-0.434 ± 0.68
same,promoter activity interaction Z-score,[5]; [19],-1.71 ± 0.29
same,promoter activity interaction Z-score,[6]; [8],-0.47 ± 0.0069
same,promoter activity interaction Z-score,[6]; [9],-0.3407 ± 0.0028
same,promoter activity interaction Z-score,[6]; [10],-0.44 ± 0.088
same,promoter activity interaction Z-score,[6]; [11],-1.04 ± 0.46
same,promoter activity interaction Z-score,[6]; [12],-0.551 ± 0.01
same,promoter activity interaction Z-score,[6]; [13],-0.657 ± 0.0084
same,promoter activity interaction Z-score,[6]; [14],-0.53 ± 0.048
same,promoter activity interaction Z-score,[6]; [15],-1.11 ± 0.17
same,promoter activity interaction Z-score,[6]; [16],-0.866 ± 0.076
same,promoter activity interaction Z-score,[6]; [17],-0.906 ± 0.027
same,promoter activity interaction Z-score,[6]; [18],-0.982 ± 0.24
same,promoter activity interaction Z-score,[6]; [19],-1.51 ± 0.17
same,promoter activity interaction Z-score,[6]; [20],-0.811 ± 0.051
same,promoter activity interaction Z-score,[7]; [8],-0.736 ± 0.25
same,promoter activity interaction Z-score,[7]; [9],-0.931 ± 0.48
same,promoter activity interaction Z-score,[7]; [10],-0.816 ± 0.4
same,promoter activity interaction Z-score,[7]; [11],-1.26 ± 0.3
same,promoter activity interaction Z-score,[7]; [12],-0.703 ± 0.32
same,promoter activity interaction Z-score,[7]; [13],-1.19 ± 0.18
same,promoter activity interaction Z-score,[7]; [14],-0.827 ± 0.14
same,promoter activity interaction Z-score,[7]; [15],-0.674 ± 0.63
same,promoter activity interaction Z-score,[7]; [16],-0.555 ± 0.72
same,promoter activity interaction Z-score,[7]; [17],-0.65 ± 0.61
same,promoter activity interaction Z-score,[7]; [18],-1.152 ± 0.0016
same,promoter activity interaction Z-score,[7]; [19],-0.717 ± 0.57
same,promoter activity interaction Z-score,[7]; [20],0.0561 ± 0.59
NCC[C@H](O)C(=O)N[C@@H]1C[C@H](N)[C@@H](O[C@H]2O[C@H](CN)[C@@H](O)[C@H](O)[C@H]2O)[C@H](O)[C@H]1O[C@H]1O[C@H](CO)[C@@H](O)[C@H](N)[C@H]1O [Amikacin],promoter activity interaction Z-score,[1]; [21],-0.0946 ± 0.19
same,promoter activity interaction Z-score,[1]; [22],-0.446 ± 0.067
same,promoter activity interaction Z-score,[1]; [23],-0.0638 ± 0.15
same,promoter activity interaction Z-score,[1]; [24],0.407 ± 0.79
same,promoter activity interaction Z-score,[1]; [25],-0.184 ± 0.091
same,promoter activity interaction Z-score,[1]; [26],0.671 ± 0.15
same,promoter activity interaction Z-score,[1]; [27],0.0534 ± 0.092
same,promoter activity interaction Z-score,[1]; [28],0.0811 ± 0.13
same,promoter activity interaction Z-score,[1]; [29],0.115 ± 0.19
same,promoter activity interaction Z-score,[1]; [30],-0.213 ± 0.41
same,promoter activity interaction Z-score,[1]; [31],0.174 ± 0.22
same,promoter activity interaction Z-score,[1]; [32],0.725 ± 0.52
same,promoter activity interaction Z-score,[3]; [21],0.278 ± 0.0046
same,promoter activity interaction Z-score,[3]; [22],-0.0226 ± 0.005
same,promoter activity interaction Z-score,[3]; [23],0.217 ± 0.22
same,promoter activity interaction Z-score,[3]; [24],0.0839 ± 0.14
same,promoter activity interaction Z-score,[3]; [25],0.512 ± 0.097
same,promoter activity interaction Z-score,[3]; [26],-0.00684 ± 0.057
same,promoter activity interaction Z-score,[3]; [27],0.12 ± 0.33
same,promoter activity interaction Z-score,[3]; [28],0.119 ± 0.33
same,promoter activity interaction Z-score,[3]; [29],-0.0466 ± 0.17
same,promoter activity interaction Z-score,[3]; [30],-0.0853 ± 0.18
same,promoter activity interaction Z-score,[3]; [31],0.176 ± 0.21
same,promoter activity interaction Z-score,[3]; [32],0.577 ± 0.056
same,promoter activity interaction Z-score,[4]; [21],0.0689 ± 0.025
same,promoter activity interaction Z-score,[4]; [22],-0.0472 ± 0.084
same,promoter activity interaction Z-score,[4]; [23],-0.503 ± 0.43
same,promoter activity interaction Z-score,[4]; [24],0.197 ± 1.1
same,promoter activity interaction Z-score,[4]; [25],0.165 ± 0.46
same,promoter activity interaction Z-score,[4]; [26],-0.0471 ± 0.24
